PubChem BioAssay
Active and inactive are the calls of the source.

Experiments:
[1] = tested on: Plasmodium falciparum Sir2 (PF13_0152, Sir2A); test: pfSir2 binders on small-molecule microarrays, primary screen, biochemical, small-molecule microarray, 635 nm fluorescence (AID 1098); conditions: small-molecule microarray binding, fluorescence 635 nm; higher = more signal;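 also: score merges spot fluorescence intensity with its signal-to-noise ratio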
[2] = small-molecule microarray binders of probe aDKK1, primary screen, biochemical, biotinylated probe, 635/667 nm fluorescence (AID 1099); conditions: higher = more signal;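 also: score merges 667nm spot fluorescence with signal to noise across triplicate slides; reference of the scale not given here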
[3] = small-molecule microarray binders of probe aCHRDL2, primary screen, biochemical, biotinylated probe, 635/667 nm fluorescence (AID 1100); conditions: higher = more signal
[4] = splicing luciferase reporter signal modulators, primary screen, spliceosome inhibition project, cell-based, HEK293, splice +/- reporter (AID 1101); conditions: luminescence, 24 h, higher = more signal, called active from +8 up or from −8 down;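 also: HEK293 cells carrying a splicing-competent luciferase reporter gene; test concentration not given here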
[5] = molecular target: Fibroblast growth factor 10 (Homo sapiens) (UniProt O15520); test: FGF10 binders on small-molecule microarrays, primary screen, biochemical, small-molecule microarray, 635 nm fluorescence (AID 1102); conditions: FGF10 binding, fluorescence 635 nm, higher = more signal
[6] = tested on: glycogen synthase kinase-3 (GSK3A per assay name; protocol says GSK3B); test: GSK3 binders on small-molecule microarrays, primary screen, biochemical, small-molecule microarray, 635 nm fluorescence, GSK3A (AID 1103); conditions: small-molecule microarray binding, fluorescence 635 nm; higher = more signal; also: the record names both GSK3A and GSK3B
[7] = molecular target: Epidermal growth factor receptor (Homo sapiens) (UniProt P00533); test: EGFR binders on small-molecule microarrays, primary screen, biochemical, small-molecule microarray, 635 nm fluorescence (AID 1104); conditions: EGFR binding, higher = more signal;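 also: score merges 667 nm emission intensity with spot signal to noise over triplicate slides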
[8] = molecular target: Follistatin-related protein 3 (Homo sapiens) (UniProt O95633); test: FSTL3 binders on small-molecule microarrays, primary screen, biochemical, small-molecule microarray, 635 nm fluorescence (AID 1105); conditions: FSTL3 binding, higher = more signal;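 also: score merges emission near 667 nm and signal to noise per printed spot across three slides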
[9] = molecular target: Dickkopf-related protein 1 (Homo sapiens) (UniProt O94907); test: DKK1 binders on small-molecule microarrays, primary screen, biochemical, small-molecule microarray, 635 nm fluorescence scan (AID 1106); conditions: DKK1 binding, higher = more signal;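 also: score merges emission near 667 nm with signal to noise over three replicate slides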
[10] = tested on: Inhibin beta A chain (activin A); test: INHBA (activin A) binders on microarrays, primary screen, biochemical, small-molecule microarray, 635 nm fluorescence scan (AID 1107); conditions: small-molecule microarray binding, higher = more signal;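 also: mouse activin A protein probed at 4.33 µg/mL on printed slides; score merges bound-protein fluorescence near 667 nm with spot signal-to-noise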

Sequence of Follistatin-related protein 3 (Homo sapiens) (O95633 whole entry, looked up): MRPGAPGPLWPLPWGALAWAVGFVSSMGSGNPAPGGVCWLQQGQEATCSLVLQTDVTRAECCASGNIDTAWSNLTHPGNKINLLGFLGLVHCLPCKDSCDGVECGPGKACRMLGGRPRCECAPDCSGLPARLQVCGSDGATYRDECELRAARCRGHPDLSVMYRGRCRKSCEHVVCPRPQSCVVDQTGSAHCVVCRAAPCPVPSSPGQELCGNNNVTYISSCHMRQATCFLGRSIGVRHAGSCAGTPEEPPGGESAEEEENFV
Sequence of Dickkopf-related protein 1 (Homo sapiens) (O94907 whole entry, looked up): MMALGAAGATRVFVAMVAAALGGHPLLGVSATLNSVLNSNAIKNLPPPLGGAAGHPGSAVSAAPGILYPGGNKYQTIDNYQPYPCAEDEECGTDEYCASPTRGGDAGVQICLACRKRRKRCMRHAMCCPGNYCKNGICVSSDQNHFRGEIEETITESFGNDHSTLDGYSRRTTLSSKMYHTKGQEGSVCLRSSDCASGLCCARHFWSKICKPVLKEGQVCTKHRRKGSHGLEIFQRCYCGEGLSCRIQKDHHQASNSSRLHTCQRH
Sequence of Epidermal growth factor receptor (Homo sapiens) (P00533 whole entry, looked up): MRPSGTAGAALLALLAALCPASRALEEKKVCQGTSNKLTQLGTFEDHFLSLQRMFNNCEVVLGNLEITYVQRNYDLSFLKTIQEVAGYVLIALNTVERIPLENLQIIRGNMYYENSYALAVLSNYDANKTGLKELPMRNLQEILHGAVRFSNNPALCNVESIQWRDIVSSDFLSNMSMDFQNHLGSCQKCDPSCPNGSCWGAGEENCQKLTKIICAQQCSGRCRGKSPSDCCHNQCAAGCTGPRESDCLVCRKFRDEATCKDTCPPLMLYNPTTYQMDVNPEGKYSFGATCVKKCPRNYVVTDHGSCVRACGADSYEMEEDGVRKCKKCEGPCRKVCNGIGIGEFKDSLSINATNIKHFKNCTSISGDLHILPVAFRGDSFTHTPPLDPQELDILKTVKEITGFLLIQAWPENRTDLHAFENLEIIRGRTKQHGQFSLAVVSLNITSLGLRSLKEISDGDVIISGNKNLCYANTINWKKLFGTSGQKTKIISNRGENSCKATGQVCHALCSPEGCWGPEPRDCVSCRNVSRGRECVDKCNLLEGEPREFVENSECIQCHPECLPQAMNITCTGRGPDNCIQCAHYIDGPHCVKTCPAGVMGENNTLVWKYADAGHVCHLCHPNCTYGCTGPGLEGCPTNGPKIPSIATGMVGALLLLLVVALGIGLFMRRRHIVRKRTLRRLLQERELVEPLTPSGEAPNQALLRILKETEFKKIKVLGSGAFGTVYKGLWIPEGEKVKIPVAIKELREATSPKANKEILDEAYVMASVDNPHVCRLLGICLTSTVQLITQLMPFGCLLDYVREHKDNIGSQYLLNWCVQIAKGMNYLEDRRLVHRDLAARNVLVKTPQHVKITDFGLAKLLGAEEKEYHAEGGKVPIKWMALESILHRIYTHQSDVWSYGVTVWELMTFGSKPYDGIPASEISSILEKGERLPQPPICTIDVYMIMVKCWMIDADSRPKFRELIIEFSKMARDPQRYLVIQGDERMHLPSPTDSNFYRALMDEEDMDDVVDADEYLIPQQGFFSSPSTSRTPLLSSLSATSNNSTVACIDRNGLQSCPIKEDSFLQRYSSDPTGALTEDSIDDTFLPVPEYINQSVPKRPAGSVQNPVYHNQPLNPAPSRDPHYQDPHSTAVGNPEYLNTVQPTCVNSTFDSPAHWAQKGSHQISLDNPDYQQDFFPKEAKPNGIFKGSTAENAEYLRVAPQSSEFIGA
Sequence of Fibroblast growth factor 10 (Homo sapiens) (O15520 whole entry, looked up): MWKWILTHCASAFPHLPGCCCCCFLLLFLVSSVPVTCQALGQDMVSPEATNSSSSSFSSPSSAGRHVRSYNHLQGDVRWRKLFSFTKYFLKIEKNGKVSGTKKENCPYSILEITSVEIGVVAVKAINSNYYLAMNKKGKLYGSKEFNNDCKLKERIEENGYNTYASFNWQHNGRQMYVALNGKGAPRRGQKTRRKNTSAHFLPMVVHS

SMILES | composite z-score [1] | composite z-score [2] | composite z-score [3] | z-score [4] | composite z-score [5] | composite z-score [6] | composite z-score [7] | composite z-score [8] | composite z-score [9] | composite z-score [10]
COC(=O)[C@@]1(Cc2ccc(OC)cc2)[C@H]2c3cc(C(=O)N(C)C)n(Cc4nc5ccccc5[nH]4)c3C[C@H]2CN1C(=O)c1ccccc1 | 0.432 | 0.956 | 0.958 | -1.21 (inactive) | 1.09 | 1.23 | 0.0916 | 1.35 | -0.463 | 0.777
Cc1ccc(S[C@]2(C(=O)NCC(F)(F)F)CC(=O)N(Cc3ccccc3)[C@@H]2c2ccc(CO)cc2)cc1 | 1.54 | 0.382 | 0.767 | -0.676 (inactive) | -0.409 | -0.507 | -0.938 | -0.763 | -1.32 | -0.0219
COCCOC(=O)N1C(=O)[C@@]2(c3cc(C#CC4=CCCCC4)ccc31)[C@H](c1ccccc1OCCO)N1[C@H](c3ccccc3)[C@H](c3ccccc3)OC(=O)[C@H]1[C@@H]2C(=O)N1CCc2cc(OC)c(OC)cc2C1 | 0.162 | -0.636 | -0.834 | -0.222 (inactive) | 0.848 | 1.18 | 0.733 | 1.4 | 0.356 | -0.244
CCC[C@@H]1C[C@@]1(CCC)[C@@H](NP(=O)(c1ccccc1)c1ccccc1)c1ccc(Cl)cc1 | 0.219 | 0.0536 | 0.292 | -2.26 (inactive) | -0.489 | -0.965 | -0.537 | -0.366 | 0.102 | 1.18
CCCCN1CC=CC23O[C@@H]4C=CCOC(=O)[C@@H]4[C@H]2C(=O)N(CCCO)[C@@H]3C1=O (stereo not given in full) | 1.24 | -0.159 | 0.48 | -1.32 (inactive) | -0.816 | -1.16 | -0.953 | -1.18 | -1.05 | 0.396
COC(=O)[C@@]1(Cc2ccc(F)cc2)[C@H]2c3cc(C(=O)N4CCCC4)n(CCc4c[nH]c5ccc(OC)cc45)c3C[C@H]2CN1C(=O)c1ccccc1 | 1.03 | 1.6 | 1.01 | -3.28 (inactive) | 1.53 | 1.18 | 0.763 | 0.735 | 0.0605 | 1.06
Cc1ccc(C(C)CC(O)C2C=CC3C(=O)N(c4ccccc4)C(=O)C3N2Nc2ccc(C(C)C)cc2)o1 (stereo not given) | 0.938 | 1.14 | 1.37 | 1.46 (inactive) | 0.545 | 0.777 | 0.17 | 0.679 | -0.252 | 1.13
CC(C)C(O)C1C=CC2C(=O)N(C)C(=O)C2N1N(c1ccccc1)c1ccccc1 (stereo not given) | 1.09 | 0.185 | 0.972 | 1.06 (inactive) | -0.879 | -1.5 | -0.381 | -0.49 | -1.07 | 1.7
C[C@@H](OCc1ccccc1)C1NC(=O)[C@@]23C(=O)N[C@@H](Cc4ccccc4)C2[C@H](C)[C@@]2(C)O[C@H]2C3/C=C/C/C=C\CNC(=O)CNC1=O (stereo not given in full) | 1.4 | -0.354 | -0.217 | 0.848 (inactive) | -0.389 | -0.764 | -0.497 | -0.467 | -0.166 | 1.57
C=CCC(OC(C)=O)[C@@H]1[C@@H](N(Cc2cc3ccccc3o2)C(=O)c2ccc(C)cc2)c2cc(OCCCO)ccc2N1C(=O)Cc1ccc2ccccc2c1 (stereo not given in full) | -0.45 | 0.258 | 0.43 | -0.793 (inactive) | -0.204 | -0.822 | -0.0197 | -0.32 | 0.182 | 1.2
COCCCNC(=O)[C@]1(CCC(=O)OC(C)(C)C)N=C(c2ccc(OCCCO)cc2)O[C@@H]1c1ccccc1 | 1.31 | 1.33 | 0.701 | -0.307 (inactive) | 0.417 | 1.28 | -0.301 | -0.47 | -0.261 | -0.497
C=CC[C@@H](OC(=O)Nc1ccc(OC)cc1)c1ccc(OCCO)cc1 | 0.468 | -0.211 | 0.979 | -0.694 (inactive) | -1.77 | -0.711 | -1.99 | -0.993 | -2.37 | -2.6
COc1ccc([Si](C)(C)[C@@H]2[C@@H](CCn3cc([C@H](O)c4ccccc4)nn3)O[C@]3(C(=O)N(Cc4ccc(N5CCOC5=O)cc4)c4ccccc43)[C@H]2C)cc1 | 0.972 | -0.168 | -0.528 | -0.242 (inactive) | 0.953 | 0.426 | 0.664 | 1.02 | 0.757 | 0.504
CCCNC(=O)[C@@]1(c2ccc([N+](=O)[O-])cc2)CC(=O)N(C2CCCCC2)[C@@H]1c1ccc(CO)cc1I | 1.51 | 0.57 | 0.796 | -0.68 (inactive) | 0.841 | 0.705 | 0.297 | 0.532 | 0.214 | -0.406
CN1C(=O)C2C=CC(C(O)C3CCCCC3)N(N3CCCCC3)C2C1=O (stereo not given) | 1.15 | 0.429 | 0.833 | 1.77 (inactive) | 1.06 | 0.675 | 0.442 | 1.45 | 0.379 | 0.776
C=CCNC(=O)[C@H]1[C@@H]2C(=O)O[C@@H](c3ccccc3)[C@@H](c3ccccc3)N2[C@@H](c2ccccc2OCCO)[C@]12C(=O)N(C(=O)OCCOC)c1ccc(C#CC3=CCCCC3)cc12 | 1.39 | 0.683 | 0.521 | -1.85 (inactive) | 0.996 | 1.22 | 0.69 | 1.32 | 1.11 | 1.41
CC=CC(O)C1C=CC2C(=O)N(c3ccccc3)C(=O)C2N1Nc1ccccc1 (stereo not given) | 1.37 | 0.864 | 0.882 | -0.0227 (inactive) | 1.11 | 1.29 | 0.247 | 1.36 | 0.239 | 0.871

SMILES | composite z-score [1] | composite z-score [2] | composite z-score [3] | z-score [4] | composite z-score [5] | composite z-score [6] | composite z-score [7] | composite z-score [8] | composite z-score [9] | composite z-score [10]
C=C[C@@H](C)[C@H](OC(=O)Nc1ccc(SC)cc1)c1ccc(OCCO)cc1 | -0.435 | -0.0748 | 0.626 | -1.91 (inactive) | -0.553 | -1.14 | -0.541 | -0.138 | -0.773 | -0.0131
COc1c(C)cc(-c2cc3c(c(-c4ccccc4)n2)[Si](C(C)C)(C(C)C)OC3)cc1C | 0.0039 | 0.068 | -0.676 | -0.0426 (inactive) | -0.216 | -0.39 | 0.186 | -0.355 | 0.189 | 1.08
CC(C)CNC(=O)[C@@H]1c2ccccc2C(=O)N(Cc2cc(F)cc(C(F)(F)F)c2)[C@H]1c1ccc(CO)cc1 | 0.311 | 0.806 | 1.01 | -0.621 (inactive) | 0.301 | 0.13 | -0.315 | 0.328 | 0.258 | 0.669
CO[C@H]1O[C@H](CO)[C@@H](OC(=O)Nc2ccc(C(F)(F)F)cc2)[C@H](OC(=O)Nc2ccc3c(c2)OCO3)[C@H]1OC(=O)Nc1ccc2c(c1)OCO2 | 1.5 | 0.517 | 0.63 | -0.412 (inactive) | 0.844 | 1.28 | -0.279 | 0.871 | 0.214 | 0.483
CN(C)CCCNC(=O)[C@@]1(c2ccc([N+](=O)[O-])cc2)CC(=O)N(CC23CC4CC(CC(C4)C2)C3)[C@@H]1c1ccc(CO)cc1 | 1.72 | 0.774 | 0.811 | -0.102 (inactive) | 0.239 | 1.32 | 0.201 | 0.996 | 0.54 | 1.14
CN(C)CCCCNC(=O)[C@H]1C[C@H]2C(=O)N[C@@H](CCCCN(C)C)C(=O)N2[C@H]1c1cccc(OCCO)c1 | 1.12 | -0.199 | -0.434 | -0.404 (inactive) | 1.21 | 1.29 | 0.514 | 1.11 | 0.418 | 0.0714
C=CC1c2cc(O)c(OC)cc2CCN1Cc1sc2ccccc2c1Cl (stereo not given) | 1.29 | 0.284 | 1.25 | -1.4 (inactive) | 0.504 | 0.112 | -0.163 | 0.847 | 0.153 | 1.55
C=CC[C@@]1(C(=O)O)N=C(c2ccc(OCCCO)cc2)O[C@@H]1c1ccccc1 | 1.96 | -0.2 | 0.584 | -0.701 (inactive) | -0.21 | 1.06 | -1.9 | -1.15 | -0.659 | -0.361
C=CC[C@@]12N=C(c3ccc(OCCCO)cc3)O[C@@H]1c1ccccc1N(CCS(=O)(=O)c1ccccc1)C2=O | 1.22 | -0.183 | 0.269 | -2.49 (inactive) | 0.397 | 1.28 | 0.272 | 1.19 | 0.571 | 1.23
COCCOC(=O)N1C(=O)[C@@]2(c3cc(C#CCC(C(=O)OC)C(=O)OC)ccc31)[C@H](c1ccc(OCCO)cc1)N1[C@H](c3ccccc3)[C@H](c3ccccc3)OC(=O)[C@H]1[C@@H]2C(=O)N1CCN(c2ncccn2)CC1 | 1.36 | 0.0926 | 0.233 | -0.0387 (inactive) | 0.994 | 1.07 | 0.517 | 1.45 | 0.637 | 0.109
C=CCN1Cc2ccccc2C[C@@]2(N=C(c3ccc(OCCCO)cc3)O[C@H]2c2ccccc2)C1=O | 0.907 | 0.189 | 0.512 | 6.55 (inactive) | 1.17 | 1.26 | 0.147 | 0.363 | 0.0968 | 1.03
O=C1C2C=CC(C(O)c3cc(C(F)(F)F)cc(C(F)(F)F)c3)N(Nc3ccc([N+](=O)[O-])cc3)C2C(=O)N1c1ccccc1 (stereo not given) | 0.905 | 0.359 | 0.499 | 0.765 (inactive) | 0.902 | 1.34 | 0.437 | 1.39 | -0.246 | -0.0083
COCCCNC(=O)[C@]1(Cc2ccccc2N=[N+]=[N-])N=C(c2ccc(OCCCO)cc2)O[C@@H]1c1ccccc1N=[N+]=[N-] | 0.707 | 0.609 | 0.942 | 1.93 (inactive) | 0.955 | 0.353 | -0.287 | 0.219 | -0.589 | 0.738
CC(C)N1CC=CC23O[C@@H]4C=CCOC(=O)[C@@H]4[C@H]2C(=O)N(C(C)CO)[C@@H]3C1=O (stereo not given in full) | 0.776 | -0.162 | 0.559 | 0.408 (inactive) | -0.724 | -1.99 | -1.29 | -0.93 | -1.21 | -0.116
CCOC(=O)C1=CC[C@@H](c2cc(Cl)ccc2Cl)N(S(=O)(=O)c2ccc(C)cc2)[C@H]1c1ccc(OC)cc1 | 0.391 | 0.987 | 1.13 | -0.381 (inactive) | 0.462 | -0.239 | -0.36 | -0.0732 | -0.295 | 1.56
C=C[C@@H](COC(C)=O)NS(=O)(=O)c1ccc(Br)cc1 | 0.549 | -0.103 | -0.0829 | 23.4 (active) | 0.172 | 0.444 | 0.118 | 0.412 | 0.77 | 0.361
C=C(CCCC)/C(=C/C[C@@H](OC(C)=O)c1ccc(CO)o1)c1cc(C(=O)OC)ccc1OC | 0.416 | -0.198 | -0.549 | 1.32 (inactive) | 1.19 | 1.13 | 0.0789 | 1.4 | 0.543 | 0.207
